Test results published in PubChem BioAssay (NCATS).
Records with an inconclusive call do not appear. The source made the active and inactive calls. The call rests on the fitted dose curve; in most records, active means well fitted inhibition curve with a large enough effect; inconclusive means small, poorly fitted or top-dose-only effect; inactive means no such curve, though single readings can be large or run the other way.
On the % scale 0 is the no-effect control and ±100 the full control effect.

The molecules below were run on Zika virus NS2B-NS3 protease (linked construct) (assay: Primary screen NINDS Rhodamine qHTS for Zika virus inhibitors (AID 1347160; further: nearly all actives have a fitted effect of over 55% in size)). Details: purified NS2B-NS3 protease, Rhodamine110 substrate fluorescence; series mostly up to 57.1 µM; activity change, negative = inhibition: at the top concentration.
Procedure, shortened: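 Purified linked NS2B-NS3 protease (NS2B hydrophilic domain joined to NS3 protease by flexible linker), 25 nM in 10 mM Tris-HCl pH 8.0, 0.01% Tween 20. Compounds titrated, 15 min preincubation at room temperature; 1.5 microM Rhodamine110 substrate, FITC fluorescence change over 15 min.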
In the case of `C[C@@H](O[C@H]1OCCN(Cc2nn(P(=O)(O)O)c(=O)[nH]2)[C@H]1c1ccc(F)cc1)c1cc(C(F)(F)F)cc(C(F)(F)F)c1`, the “activity change, negative = inhibition” value is reported as -1.33% [at 33.1 µM] (inactive). For `CN(CC1COCCO1)S(=O)(=O)Nc1ccc2ccc3ncc(-c4cnn(C)c4)cc3c(=O)c2c1` (stereo not given), the “activity change, negative = inhibition” value was -4.63% (inactive). For `c1cc(-c2cnn3cc(-c4ccc(N5CCNCC5)cc4)cnc23)c2cccnc2c1`, the “activity change, negative = inhibition” value was 16.3% (inactive). `C[C@@H]1O[C@@H](O[C@H]2[C@H](OC(=O)[C@]34CCC(C)(C)C[C@H]3C3=CCC5[C@@]6(C)C[C@H](O)[C@H](O[C@@H]7O[C@H](CO)[C@@H](O)[C@H](O)[C@H]7O)[C@](CO)(C(=O)O)C6CC[C@@]5(C)[C@]3(C)C[C@H]4O)OC[C@H](O)[C@@H]2O)[C@H](O)[C@H](O)[C@H]1O[C@@H]1OC[C@@H](O)[C@H](O[C@@H]2OC[C@](O)(CO)[C@H]2O)[C@H]1O` (stereo not given in full) was tested, and the activity change, negative = inhibition was 31.9% [at 10.7 µM] (inactive). For `CS/C=C/C(=O)O[C@@H]1CCC2=CC(=O)C(=C(C)C)C[C@]2(C)[C@H]1C`, the “activity change, negative = inhibition” value was -5.56% [at 33.1 µM] (inactive).
